# An excerpt weighted towards active compounds, which were near 3.7% of everything screened.
# DRD3 agonist = activates the human D3 dopamine receptor; P35462; D3R DiscoveRx beta-arrestin cells, luminescence, 90 min; max activation, %; actives 0.58% (n = 410,000); in the data active = max activation above about 30%; note: 0% is about no effect
# Target sequence (P35462 whole entry, looked up): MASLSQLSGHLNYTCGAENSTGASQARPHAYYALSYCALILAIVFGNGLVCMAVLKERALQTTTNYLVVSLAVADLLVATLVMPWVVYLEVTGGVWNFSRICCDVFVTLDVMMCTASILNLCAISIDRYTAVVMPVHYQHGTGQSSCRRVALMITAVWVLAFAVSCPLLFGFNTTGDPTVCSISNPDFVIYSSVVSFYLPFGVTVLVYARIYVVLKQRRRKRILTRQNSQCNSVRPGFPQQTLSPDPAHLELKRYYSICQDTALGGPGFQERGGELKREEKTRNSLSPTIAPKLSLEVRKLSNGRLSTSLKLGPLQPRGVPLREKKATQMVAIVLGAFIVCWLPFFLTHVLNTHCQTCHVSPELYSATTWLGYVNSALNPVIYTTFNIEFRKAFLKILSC
#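 Cells at 1500/well, incubated overnight, then treated with pinned compounds (dopamine as control) for 90 min at 37 degrees C. DiscoveRx reagent added for 30 - 60 minutes at room temperature; luminescence read.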
# DRD3 antagonist = antagonists of human D3 dopamine receptor. P35462. D3R cells, DiscoveRx beta-arrestin luminescence, antagonist mode; hits give low values. max response, negative = inhibition, %. actives 2.5% (n = 360,000); in the data active = max response below about -50%; inconclusive = no clear call, values can overlap the other calls; note: % is set by controls: 0 for no effect and ±100 for the full control effect
#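 Cells plated overnight at 1500 cells/well, then exposed to library compounds with dopamine controls for 90 minutes at 37 degrees C. DiscoveRx reagent added for 30–60 minutes at room temperature; luminescence read, quantitative HTS format.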
# BRCA1 expr up = increases BRCA1 expression | MCF7-BRCA1-FFLuc reporter, luminescence, 48 h; response scale: scaled: vehicle 0%, 10 µM genistein 100% | Potency, µM (highest dose often 46.1 µM), for the others: at the top dose activation, usual class: activators | actives 1.1% (n = 380,000); note: potency is the fitted concentration of half-maximal effect; nearly all actives have a fitted effect of over 80% in size
#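 Reporter cells (MCF7, BRCA1 promoter-firefly luciferase) received library compounds across a concentration series for 48 h. End-point luminescence was measured and concentration-effect curves derived after normalization.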
# PTHR1 ag = PTHR1 (human) receptor agonism; AID 743266; actives 0.075% (n = 410,000); HEK293 GP2 PTHR1 cells, GloSensor cAMP luminescence, 1 h; Potency, µM (series often up to 115 µM), without a hit: at the highest dose activation, actives largely listed as activators; Q03431; note: potency is the fitted concentration of half-maximal effect; nearly all actives have a fitted effect of over 55% in size
#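 HEK-293-derived GP2 cells expressing PTHR1 and a GloSensor cAMP reporter, 3,000/well, plated overnight, given luciferin plus IBMX (each 0.5 mM as added) for 1 h at 37 °C, then compound for 1 h at 37 °C. Luminescence was read after 15 min at room temperature.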
# B2AR arrestin = beta2AR (human) beta-arrestin recruitment activity; actives 0.02% (n = 330,000); Potency, µM (highest dose often 46.1 µM), inactives show top-dose activation, hits mostly activators; beta-arrestin recruitment to beta2AR, cell-based reporter; AID 492947; P07550;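 note: potency is the fitted concentration of half-maximal effect; 0% = DMSO controls and full agonism = EC100 isoproterenol or metaproterenol; nearly all actives have a fitted effect of over 65% in size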
# RGS4 inhibitor = blocks human RGS4-accelerated GTP hydrolysis. P49798. Transcreener GDP fluorescence polarization, RGS4-accelerated GTP hydrolysis. Potency, µM (highest dose often 114 µM), inactives show at the top dose activity change, negative = inhibition, actives largely listed as inhibitors. actives 0.039% (n = 390,000); note: potency is the fitted concentration of half-maximal effect; % is set by controls: 0 for no effect and ±100 for the full control effect; nearly all actives have a fitted effect of over 75% in size
#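 MLSMR compounds (23 nl, pin-transferred) preincubated 10 min at room temperature with a 500nM (2x) first reagent, then RGS4 at 900nM (2x) plus Transcreener GDP mix added; fluorescence polarization (620/688 nm) read before and after 90 min at 30 °C.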
# * hit, by the source's call; i = inactive; u = inconclusive; x = no result shown; ! = not confirmed by another sample; [ ] = another dose, or the depositor's remark. Unless noted, calls come from the whole dose curve; as a rule, active = well fitted curve in the direction sought with a large enough effect; inconclusive = small, poorly fitted or top-dose-only effect, or another doubt; inactive = no such curve, though single readings can be large; an effect the other way counts as inactive or inconclusive.
SMILES,DRD3 agonist,DRD3 antagonist,BRCA1 expr up,PTHR1 ag,B2AR arrestin,RGS4 inhibitor
CC(C)C[C@H]1CNC(=O)C(=O)N1C[C@@H]1CCCN1C[C@H](Cc1ccccc1)N1C[C@H](Cc2ccccc2)N(CCc2ccccc2)C(=O)C1=O,0,-1,-18%,-41%,x,x
C=CCN1CCc2c(cc(O)c(O)c2Br)[C@@H](c2ccccc2)C1,83*,3,-1%,-27%,x,u
Cc1ccc(S(=O)(=O)c2nc(S(C)(=O)=O)sc2N2CCCC2)cc1,-4,5,-15%,-22%,0%,1%
Cc1ccc(-c2nc(C#N)c(NCCc3ccccn3)o2)cc1,4,0,3.5µM*,-30%[57.5 µM],0%,-2%
C=C1[C@H](CO)[C@@H](O)C[C@@H]1n1cnc2c(=O)[nH]c(N)nc21,-11,x,x,x,x,x
O=C(Nc1nc2ccccc2[nH]1)c1cc(F)cc(F)c1,6,4,u,-8%,0%,3%
Cc1ccccc1OCCNc1cc(N2CCNCC2)ccc1[N+](=O)[O-],x,x,x,x,0%,x
CC(=O)NN1C(=O)/C(=C/c2ccc(Br)o2)SC1=S,1,1,17%,-9%,0%,-45%[11.4 µM]
O=C(Nc1cccc(Cl)c1)Nc1c[nH]c(=O)[nH]c1=O,6,1,-7%,i,0%,-4%
O=C(Nc1cccc(O)c1)c1cc(-c2cccs2)on1,-1,7,43%,-34%,0%,0%
CCN(CC)S(=O)(=O)c1cc(NC(=O)CSc2nc3c(cc2C#N)C(=O)CC(C)(C)C3)ccc1C,34*,12,-78%,-8%,0%,-5%
CN1C(=CC=C2C=C(I)C(=O)C(I)=C2)C(C)(C)c2ccccc21,-2,-5,-19%,-31%,-1%,13%
CC(C)(C)OC(=O)N/N=C\C=C\c1ccc2c(c1)OCO2,6,1,7.9µM*,-27%,0%,19%
COc1cccc(C(=O)NC2CC3CCCC(C2)N3CC(=O)Nc2ccccc2)c1 (stereo unspecified),-3,-59*,-50%,-8%[57.5 µM],0%,0%[56.9 µM]
COCCN(C(=O)CCC(=O)Nc1cc(C)on1)C(C(=O)NC(C)(C)C)c1cccc(OC)c1OC (stereo unspecified),-8,-11,-14%,i,0%,3%
Cn1c(SCc2ccc(F)cc2)nnc1-c1cnccn1,4,3,11µM*,i,0%,-24%
OC(COCC1COc2ccccc2O1)CN1CCN(c2ccccn2)CC1 (stereo unspecified),75*!,-24,-46%,-8%,0%,-6%
CCOC(=O)c1sc(-c2ccccc2)cc1N,-3,6,13µM*,-7%[57.5 µM],0%,-9%
COc1ccc(Cl)cc1/C=C/c1ccc2cccc(O)c2n1,-22,-84*,51%,i,0%,0%
O=S(=O)(Nc1ccccc1F)c1cccc(NC(=S)NCCN2CCOCC2)c1,-1,-9,-1%,-7%,0%,-119%
CC1CCCN(C(=O)CSc2nnc3n(C4CCCC4)c(=O)c4ccccc4n23)C1 (stereo unspecified),47*,32,-36%,-1%[57.5 µM],-1%,-28%
O=C(CCc1ccccc1)c1ccc2c(c1)OCCCO2,1,43,3.5µM*,-92%[57.5 µM],0%,9%
O=C(CCN1C(=O)COc2ccccc21)NCCC1=CCCCC1,-21,-110*,-4%,i,-1%,4%
C=CCn1c(C)cc(C(=O)CSc2nc3ccccc3c(=O)[nH]2)c1C,9,-62*,u,-19%[57.5 µM],0%,-38%[11.4 µM]
Cc1[nH]c2ccccc2c1C(O)CN1CCN(c2cccc(C(F)(F)F)c2)CC1 (stereo unspecified),-10,-74*,-76%,-21%[57.5 µM],0%,-15%
C[C@H](CO)N1C[C@H](C)[C@@H](CN(C)C(=O)C2CC2)OCc2cnnn2CCCC1=O,-2,25,-19%,-20%,x,x
CCOC(=O)C1CCCN(Cc2cc(Br)c(OC)cc2OC)C1 (stereo unspecified),-33,u,-19%,i,0%,-16%
CC(C)N=C(N)/N=C(\N)Nc1ccc(Cl)cc1,3,x,x,x,x,x
COc1ccc(N(CC(=O)NCc2ccco2)C(=O)CCC(=O)Nc2ccccn2)cc1,-16,-7,1%,i,0%,-28%
